In the library only some 7.2% were active in any assay of this set; here they are far more common.
HEK293 tox: cytotoxic compounds in HEK 293 cells; AID 1345083; 94,000 compounds, 6.6% hits; Potency, µM (titrated, usually from 115 µM), usual class: inhibitors; HEK 293 viability, ATP luminescence (CellTiter-Glo), 48-72 h; also: nearly all actives have a fitted effect of over 60% in size
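Viability of HEK 293 cells, plated at 250 cells/well, was judged by cellular ATP after compound treatment for 48 or 72 hr. Luminescence was imaged 10 min after CellTiter-Glo addition at room temperature.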
hNpr1 antagonist: human Npr1 receptor antagonism; HEK293 hNpr1 GloSensor cGMP, ANP-stimulated luminescence; Potency, µM (titrated, usually from 46.3 µM), actives largely listed as inhibitors; P16066; 76,000 compounds, 1.6% hits; calls by dose curve; also: nearly all actives have a fitted effect of over 60% in size
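HEK293 cells stably expressing human Npr1 and cGMP GloSensor pGS-40F, loaded 2 h with 2% GloSensor reagent, given compound 30 min at room temperature. Luminescence read before and 20 min after 0.1 nM hNppA.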
FLuc inh: inhibitors of firefly (Photinus pyralis) luciferase; 76,000 compounds, 2.5% hits; Potency, µM (series often up to 115 µM), most hits filed as inhibitors; AID 1347043; purified P. pyralis luciferase, luminescence, biochemical; also: nearly all actives have a fitted effect of over 65% in size
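Luminescence read by CCD imaging after purified firefly luciferase (10nM final) was added to substrate buffer holding 10uM D-luciferin and 10uM ATP, pH 7.5, pre-dosed with compound.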
NIH3T3 tox: kills NIH 3T3 cells. NIH 3T3 viability, CellTiter-Glo ATP luminescence, 48-72 h. Potency, µM (titrated, usually from 96.7 µM), usual class: inhibitors. 94,000 compounds, 4.3% hits. AID 1345082; also: nearly all actives have a fitted effect of over 55% in size
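Viability of NIH 3T3 cells after 48 or 72 hr compound treatment at 37 °C was assessed by CellTiter-Glo, with luminescence imaged following a 10 min room-temperature step.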
SNCA expr inhib: inhibitors of alpha-synuclein (SNCA) gene expression; HEK-293 SNCA-luciferase knock-in, luminescence, 24 h; 140,000 compounds, 0.17% hits; Potency, µM (highest dose often 57.2 µM), most hits filed as inhibitors; also: nearly all actives have a fitted effect of over 45% in size
SNCA viab count: cell viability loss counter-screen; 150,000 compounds, 0.12% hits; Potency, µM (series often up to 57.1 µM), usual class: cytotoxic; HEK-293-SNCA-luc viability, GF-AFC fluorescence, 24 h; also: nearly all actives have a fitted effect of over 30% in size
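HEK-293-SNCA-luc cells (1500/well) plated 24 h, then exposed 24 h to a dilution series; GF-AFC added 30 min at 37C, fluorescence 405/540 nm; normalised to medium-only and DMSO wells, Hill fit.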
Large screens that a line does not name were inactive; ! = not confirmed by another sample. Unless noted, calls follow the shape of the dose curve; as a rule, active = well fitted curve in the direction sought with a large enough effect; inconclusive = small, poorly fitted or top-dose-only effect, or another doubt; inactive = no such curve, though single readings can be large; an effect the other way counts as inactive or inconclusive.

C[C@H]1CCCN1C(=O)c1nnc(COc2ccc(C#N)cc2)n1-c1cccnc1	HEK293 tox inconclusive, NIH3T3 tox 40µM
CC(C)N1C[C@@H]2C[C@H]1C(=O)N(Cc1ccc(OC(F)(F)F)cc1)c1ccccc1O2	HEK293 tox 71µM, NIH3T3 tox inconclusive
COCCOC1CCN(C(=O)Nc2cccc(F)c2)CC1	none
O=C(NC1CCCCC1)c1nc2sccn2c1-c1ccc(C(F)(F)F)cc1	HEK293 tox inconclusive, NIH3T3 tox 39.8µM (no result: hNpr1 antagonist, FLuc inh)
O=C(Nc1ccc(Cl)cc1)N1Cc2[nH]cnc2C[C@H]1c1nc(-c2ccc(F)c(Cl)c2)no1	HEK293 tox inconclusive, hNpr1 antagonist inconclusive, FLuc inh 7.9µM, NIH3T3 tox 25µM, SNCA viab count inconclusive
Cc1cccc(-c2cnc3[nH]cc(CC(N)=O)c3c2)c1	HEK293 tox inconclusive, NIH3T3 tox inconclusive
O=C(CCn1ccc(=O)[nH]c1=O)N1CCN(Cc2ccccc2)CC(O)C1 (stereo unspecified)	none
O=C(CC(c1cccc(F)c1)c1cn(Cc2ccccc2)c2ccc([N+](=O)[O-])cc12)N1CCCC1 (stereo unspecified)	HEK293 tox inconclusive, NIH3T3 tox inconclusive, SNCA expr inhib inconclusive
Clc1ccccc1C1Cn2cnc(-c3nc(-c4ccccn4)no3)c2CO1 (stereo unspecified)	HEK293 tox inconclusive, FLuc inh 25.1µM, NIH3T3 tox inconclusive
NC[C@H]1O[C@H](Cc2cc(-c3ccc(F)cc3)on2)CC[C@@H]1O	HEK293 tox inconclusive, hNpr1 antagonist 14µM, FLuc inh 35µM
CCNC(=O)N1CCc2nc(OCC)ccc2C1	none
Cn1ncc2c(C(=O)N3CCC(Cc4ccccc4)CC3)cc(-c3ccccc3C(F)(F)F)nc21	HEK293 tox 40µM, NIH3T3 tox 28µM (no result: hNpr1 antagonist, FLuc inh, SNCA expr inhib, SNCA viab count)
COc1ccc(OC)c(NC(=O)N2C[C@@H](F)C[C@H]2C(=O)N2CCCCC2)c1	NIH3T3 tox 11µM
Cn1ncc2c(C(=O)NCCc3ccc(Cl)cc3)cc(C(C)(C)C)nc21	HEK293 tox 40µM!, NIH3T3 tox inconclusive (no result: hNpr1 antagonist, FLuc inh)
CN(C)c1cc(N2CCCC(NC(=O)c3cccn3C)C2)ncn1 (stereo unspecified)	none
CCOc1ccc(CC(=O)N2CCCN(c3cc(-c4ccc(OC)cc4)[nH]n3)CC2)cc1OCC	HEK293 tox inconclusive
Cc1cc(C(=O)N2CCC3(CC2)Nc2ccccc2NC3=O)c2ccccc2n1	none
Cn1cnc(S(=O)(=O)N2CCC(c3noc(-c4ccncc4)n3)C2)c1 (stereo unspecified)	none
O=C(NCCN1CCCCC1)c1ccc(Cn2c(SCc3ccccc3)nc3cccnc32)cc1	SNCA viab count inconclusive (no result: HEK293 tox, hNpr1 antagonist, FLuc inh, NIH3T3 tox)
COc1ccc(-c2cc(N3CCCN(C(=O)c4ccc(OC)cc4OC)CC3)n[nH]2)cc1	HEK293 tox 40µM, hNpr1 antagonist inconclusive, NIH3T3 tox inconclusive
Clc1cccnc1-c1cc(NCc2ccccn2)nc2[nH]ccc12	HEK293 tox inconclusive
COc1ccc(CC(=O)NC2CCN(c3nccc(Nc4ccccc4F)n3)CC2)cc1	HEK293 tox inconclusive, NIH3T3 tox 44.7µM (no result: hNpr1 antagonist, FLuc inh)
O=C(Nc1ccc2c(N3CCCCC3)ncnc2c1)c1ccc(F)cc1F	HEK293 tox 16µM, FLuc inh inconclusive, NIH3T3 tox 22µM
COc1cccc(C(=O)N2CCC(=O)N(CCC#N)C[C@H]3COc4ccc(C)cc4[C@H]32)c1	NIH3T3 tox inconclusive (no result: hNpr1 antagonist, FLuc inh, SNCA expr inhib, SNCA viab count)
CN(C)CCNc1cc(-c2ccc3ccccc3n2)c2cc[nH]c2n1	HEK293 tox 40µM, NIH3T3 tox inconclusive
Cc1ccc2cc(CCC(=O)N3CCOCC3)c(=O)[nH]c2c1	FLuc inh 32µM
Cc1ccccc1Oc1c(CCC(=O)N2CCSCC2)c(C)nn1-c1ccc(F)cc1	HEK293 tox inconclusive, NIH3T3 tox inconclusive
COCC1CN(Cc2ccc(C(F)(F)F)cc2)CC12CCNCC2 (stereo unspecified)	HEK293 tox inconclusive, NIH3T3 tox inconclusive
Cc1cc(C)c(CNC(=O)c2cc(-c3ccccc3F)cc3c2OCCN3C)c(=O)[nH]1	HEK293 tox 71µM, NIH3T3 tox 50µM, SNCA expr inhib inconclusive, SNCA viab count inconclusive
COC(=O)c1ccccc1S(=O)(=O)N1CCC(c2cc(-c3cccc(C)c3)n[nH]2)CC1	HEK293 tox 45µM, NIH3T3 tox 40µM
COC(=O)C1(O)C(OC(C)=O)CCC2C3(CC(c4ccoc4)OC3=O)C(C)=CCC21C(=O)OC (stereo unspecified)	none (no result: HEK293 tox, hNpr1 antagonist, FLuc inh, NIH3T3 tox, SNCA expr inhib)
CN(Cc1ccc(-c2ccccc2)cc1)C(=O)C(C)(C)C	HEK293 tox 63µM, FLuc inh 35µM, NIH3T3 tox inconclusive
Cc1ccc(C(=O)N2CCCCCCNC(=O)CC2c2ccccc2)s1 (stereo unspecified)	HEK293 tox inconclusive, NIH3T3 tox inconclusive
Cc1cc2cc(-c3c(C)noc3C)nc(N3CCN(c4ccccn4)CC3)c2o1	HEK293 tox 13µM, NIH3T3 tox 28µM
COc1cccc(N2CCN(C(=O)C3CCCN(c4cnc5nccnc5c4)C3)CC2)c1 (stereo unspecified)	HEK293 tox 40µM, hNpr1 antagonist inconclusive, NIH3T3 tox inconclusive
CC#CCn1cc2c3c(cccc31)[C@H](CC(C)C)N[C@H](C(=O)N1CCC(O)CC1)C2	HEK293 tox inconclusive, NIH3T3 tox inconclusive
O=C(NC1CCCN(c2cc(-c3ccc(F)cc3)[nH]n2)C1)c1c[nH]c2ccccc12 (stereo unspecified)	HEK293 tox inconclusive, FLuc inh 22.4µM, NIH3T3 tox inconclusive
COc1cccc(Nc2ncc3c(n2)C(C)(C(=O)NCc2ccc4c(c2)OCO4)CC3)c1 (stereo unspecified)	HEK293 tox 32µM, hNpr1 antagonist inconclusive, NIH3T3 tox inconclusive, SNCA expr inhib inconclusive, SNCA viab count inconclusive
CCC(=O)N1CCC2(CC1)NCCc1c2[nH]c2ccccc12	SNCA expr inhib inconclusive
CN(Cc1cccc(C(F)(F)F)c1)C(=O)Nc1ccc(Cl)cc1	HEK293 tox 40µM, NIH3T3 tox 20µM
CCCCc1cc(C[C@H]2CNCC[C@H]2CC(=O)Nc2ccccc2)no1	HEK293 tox 63µM, NIH3T3 tox inconclusive
COc1cccc(-c2cn3cc(C(=O)NCc4cccc(C(F)(F)F)c4)nc3s2)c1	HEK293 tox inconclusive, NIH3T3 tox inconclusive (no result: hNpr1 antagonist, FLuc inh)
CCc1nc2c(c(-c3ccc(Cl)cc3)n1)CN(Cc1cccc(F)c1)CC2	HEK293 tox 20µM, NIH3T3 tox 11.2µM, SNCA expr inhib inconclusive, SNCA viab count inconclusive

Screening results from PubChem BioAssay.
